Experimental data reported in PubChem BioAssay (NCATS).
Records with an inconclusive call do not appear. The source made the active and inactive calls. Calls follow the shape of the dose curve; as a rule, active = well fitted curve in the direction sought with a large enough effect; inconclusive = small, poorly fitted or top-dose-only effect, or another doubt; inactive = no such curve, though single readings can be large; an effect the other way counts as inactive or inconclusive.

Legend:
[1] = test system: HACAT; assay: qHTS assay to identify novel small-molecules to repurpose for Merkel cell carcinoma treatment (AID 1296009); details: MCC and control cell lines, CellTiter-Glo viability, 72 h; at 44.8 µM (top of the series) unless noted; also: nearly all actives have a fitted effect of over 60% in size
In short: (§1)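 Dose-response viability screen; 72 hr exposure at 37 degree celsius; CellTiter-Glo added, 10 min room temperature, luminescence read; RLUs scaled between no-cell and DMSO wells.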

[2] = test system: NIH3T3; assay: as above; details: MCC and control cell lines, CellTiter-Glo viability, 72 h; at 44.8 µM (top of the series) unless noted
In short: as §1

[3] = test system: C33A; assay: Primary qHTS to identify gynecologic anti-cancer compounds using libraries of approved drugs and bioactive compounds (AID 1345084); details: Gynecologic cancer cell panel viability, ATPlite luminescence, 48 h; series mostly up to 57.5 µM; also: % is scaled to controls: 0 for no effect and ±100 for the full control effect; nearly all actives have a fitted effect of over 55% in size
In short: (§2)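 Cells, 1,000 per well, plated 16 h, then exposed 48 h at 37 C to compounds. Viability by ATPlite luminescence after 15 min at room temperature.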

[4] = test system: CAOV3; assay: as above; details: Gynecologic cancer cell panel viability, ATPlite luminescence, 48 h; series mostly up to 57.5 µM
In short: as §2

[5] = test system: CASKI; assay: as above; details: Gynecologic cancer cell panel viability, ATPlite luminescence, 48 h; series mostly up to 57.5 µM
In short: as §2

[6] = test system: Es-2; assay: as above; details: Gynecologic cancer cell panel viability, ATPlite luminescence, 48 h; series mostly up to 57.5 µM
In short: as §2

[7] = test system: HeLa; assay: as above; details: Gynecologic cancer cell panel viability, ATPlite luminescence, 48 h; series mostly up to 57.5 µM
In short: as §2

[8] = test system: Hek293T; assay: as above; details: Gynecologic cancer cell panel viability, ATPlite luminescence, 48 h, control line for the selectivity index; series mostly up to 57.5 µM
In short: as §2

[9] = test system: JEG-3; assay: as above; details: Gynecologic cancer cell panel viability, ATPlite luminescence, 48 h; series mostly up to 57.5 µM
In short: as §2

C/C1=C\CC(C)(C)/C=C/C/C(C(=O)O)=C/CC1
inactive: outcome [1] | outcome [2] | Potency [3] | Potency [4] | outcome [5] | Potency [6] | Potency [7] | Potency [8]

O=C(/C=C/c1ccc(O)cc1)O[C@H]1[C@H](OC2CCCCC2O)O[C@H](CO)[C@@H](O)[C@@H]1O (stereo partly drawn)
inactive: outcome [1] inactive [at 17.4 µM] | outcome [2] inactive [at 17.4 µM] | Potency [3] | Potency [4] | outcome [5] | Potency [6] | Potency [7] | Potency [8] | Potency [9]

C[C@H]1CC[C@H]2[C@@H](C=C[C@@](C)(O)[C@]2(C)C(=O)CCO)C1
inactive: outcome [1] | outcome [2] | Potency [3] | Potency [4] | outcome [5] | Potency [6] | Potency [7] | Potency [8]

Cc1cn(-c2cc(NC(=O)c3ccc(C)c(Nc4nccc(-c5cnccn5)n4)c3)cc(C(F)(F)F)c2)cn1
inactive: outcome [1] | outcome [2] | Potency [3] | Potency [4] | outcome [5] | Potency [6] | Potency [7] | Potency [8] | Potency [9]

OC[C@H]1O[C@@H](OCc2ccccc2)[C@H](O)[C@@H](O)[C@@H]1O
inactive: outcome [1] | outcome [2] | Potency [3] | Potency [4] | outcome [5] | Potency [6] | Potency [7] | Potency [8] | Potency [9]

COc1cc(C(=O)OCC2=CCC3C(C(=O)O)=COC(O[C@@H]4O[C@H](CO)[C@@H](O)[C@H](O)[C@H]4O)C23)ccc1O (stereo partly drawn)
inactive: outcome [1] inactive [at 17.4 µM] | outcome [2] inactive [at 17.4 µM] | Potency [3] | Potency [4] | outcome [5] | Potency [6] | Potency [7] | Potency [8] | Potency [9]

COc1ccc2[nH]c(S(=O)Cc3ncc(C)c(OC)c3C)nc2c1 (stereo not drawn)
inactive: outcome [1] | outcome [2] | Potency [3] | Potency [4] | outcome [5] | Potency [6] | Potency [7] | Potency [8] | Potency [9]

CC12CC(c3ccoc3)OC(=O)C1CCC1(C)C2CCC(O)C1(C)O (stereo not drawn)
inactive: outcome [1] | outcome [2] | Potency [3] | Potency [4] | outcome [5] | Potency [6] | Potency [7] | Potency [8] | Potency [9]

Cn1cc(-c2c[nH]c3ncnc(N4CCOCC4)c23)cn1
inactive: outcome [1] | outcome [2] | Potency [3] | Potency [4] | outcome [5] | Potency [6] | Potency [7] | Potency [8] | Potency [9]

CNc1nc(C)nc(N[C@H]2CCC[C@@H](C(=O)NCc3ccc(C#N)cc3C(F)(F)F)C2)n1
inactive: outcome [1] | outcome [2] | Potency [3] | Potency [4] | outcome [5] | Potency [6] | Potency [7] | Potency [8] | Potency [9]

COc1cc(-c2ccc(O)cc2)c(OC)c(O)c1C1=CC(=O)OC1CC(=O)O (stereo not drawn)
inactive: outcome [1] | outcome [2] | Potency [3] | Potency [4] | outcome [5] | Potency [6] | Potency [7] | Potency [8] | Potency [9]

CC[C@H](C)[C@H](NC(=O)[C@H](Cc1ccc(O)cc1)NC(=O)[C@@H](N)C(C)C)C(=O)N[C@@H](Cc1cnc[nH]1)C(=O)N1CCC[C@H]1C(=O)N[C@@H](Cc1ccccc1)C(=O)O
inactive: outcome [1] inactive [at 4.96 µM] | outcome [2] inactive [at 4.96 µM] | activity change, negative = cytotoxicity [3] 19.1% [at 6.55 µM] | activity change, negative = cytotoxicity [4] 20.7% [at 6.55 µM] | activity change, negative = cytotoxicity [5] -0.165% [at 6.55 µM] | activity change, negative = cytotoxicity [6] 0.0528% [at 6.55 µM] | activity change, negative = cytotoxicity [7] 25.4% [at 6.55 µM] | activity change, negative = cytotoxicity [8] 1.27% [at 6.55 µM] | activity change, negative = cytotoxicity [9] 1.86% [at 6.55 µM]

NC(=O)[C@@H]1CC[C@H](c2ccc(OCc3ccccc3F)cc2)N1
inactive: outcome [1] | outcome [2] | Potency [3] | Potency [4] | outcome [5] | Potency [6] | Potency [7] | Potency [8] | Potency [9]

CC(C)C1(O)C=C2C(=O)CC3C(C)(C(=O)O)CCCC3(C)C2CC1 (stereo not drawn)
inactive: outcome [1] | outcome [2] | Potency [3] | Potency [4] | outcome [5] | Potency [6] | Potency [7] | Potency [8] | Potency [9]

CC1(C)[C@H]2C[C@H](C/C=C\CCCC(=O)O)[C@@H](NC(=O)c3csc4ccc(O)cc34)[C@@H]1C2
inactive: outcome [1] | outcome [2] | Potency [3] | Potency [4] | outcome [5] | Potency [6] | Potency [7] | Potency [8] | Potency [9]

CC(C)=CCc1cc(O[C@@H]2O[C@H](CO[C@@H]3OC[C@](O)(CO)[C@H]3O)[C@@H](O)[C@H](O)[C@H]2O)ccc1O
inactive: outcome [1] inactive [at 17.4 µM] | outcome [2] inactive [at 17.4 µM] | Potency [3] | Potency [4] | outcome [5] | Potency [6] | Potency [7] | Potency [8] | Potency [9]

Nc1ncnc2c1C(=O)N(c1ccc(C3CCC(CC(=O)O)CC3)cc1)CCO2 (stereo not drawn)
inactive: outcome [1] | outcome [2] | Potency [3] | Potency [4] | outcome [5] | Potency [6] | Potency [7] | Potency [8] | Potency [9]

CC1C2=CC(=O)OC2(O)CC2C1C(O)CC1C(C)(CO)CCCC21C (stereo not drawn)
inactive: outcome [1] | outcome [2] | Potency [3] | Potency [4] | outcome [5] | Potency [6] | Potency [7] | Potency [8] | Potency [9]

CC(O)/C=C/C1(O)C(C)C(O)C(O[C@@H]2O[C@H](CO)[C@@H](O)[C@H](O)[C@H]2O)CC1(C)C (stereo partly drawn)
inactive: outcome [1] inactive [at 17.4 µM] | outcome [2] inactive [at 17.4 µM] | Potency [3] | Potency [4] | outcome [5] | Potency [6] | Potency [7] | Potency [8] | Potency [9]

COc1cc(Nc2nc3ccccc3nc2NS(=O)(=O)c2cccc(NC(=O)c3ccc(C)c(OC)c3)c2)cc(OC)c1
inactive: outcome [1] | outcome [2] | Potency [3] | Potency [4] | outcome [5] | Potency [6] | Potency [7] | Potency [8] | Potency [9]

C[C@@H]1O[C@@H](O[C@H]2[C@H](O[C@H]3[C@H](O[C@H]4CC[C@@]5(C)C(CC[C@]6(C)C5CC=C5[C@@H]7CC(C)(C)C[C@@H](O)[C@]7(C)CC[C@]56C)[C@@]4(C)CO)O[C@H](C(=O)O)[C@@H](O)[C@@H]3O)O[C@H](CO)[C@H](O)[C@@H]2O)[C@H](O)[C@H](O)[C@H]1O (stereo partly drawn)
inactive: outcome [1] inactive [at 9.27 µM] | outcome [2] inactive [at 9.27 µM] | activity change, negative = cytotoxicity [3] -1.56% [at 11.6 µM] | activity change, negative = cytotoxicity [4] 6.93% [at 11.6 µM] | activity change, negative = cytotoxicity [5] 9.29% [at 11.6 µM] | activity change, negative = cytotoxicity [6] 0.369% [at 11.6 µM] | activity change, negative = cytotoxicity [7] 7.52% [at 11.6 µM] | activity change, negative = cytotoxicity [8] -1.54% [at 11.6 µM] | activity change, negative = cytotoxicity [9] 7.46% [at 11.6 µM]

C/C=C1/[C@H](O[C@@H]2O[C@H](CO)[C@@H](O)[C@H](O)[C@H]2O)OC=C(C(=O)OC)[C@H]1CC(=O)OCCc1ccc(O)c(O)c1
inactive: outcome [1] inactive [at 17.4 µM] | outcome [2] inactive [at 17.4 µM] | Potency [3] | Potency [4] | outcome [5] | Potency [6] | Potency [7] | Potency [8] | Potency [9]

CC(=O)c1ccc(O[C@@H]2O[C@H](CO[C@@H]3OC[C@@H](O)[C@H](O)[C@H]3O)[C@@H](O)[C@H](O)[C@H]2O)cc1
inactive: outcome [1] inactive [at 17.4 µM] | outcome [2] inactive [at 17.4 µM] | Potency [3] | Potency [4] | outcome [5] | Potency [6] | Potency [7] | Potency [8] | Potency [9]

C=CCc1ccc(O[C@@H]2O[C@H](CO)[C@@H](O)[C@H](O)[C@H]2O)c(O[C@@H]2O[C@H](CO)[C@@H](O)[C@H](O)[C@H]2O)c1
inactive: outcome [1] inactive [at 17.4 µM] | outcome [2] inactive [at 17.4 µM] | Potency [3] | Potency [4] | outcome [5] | Potency [6] | Potency [7] | Potency [8] | Potency [9]

C=C[C@@]1(C)CCC2=C([C@H]1OC(C)=O)[C@H](OC(C)=O)CC1[C@](C)(C(=O)OC)CC[C@H](OC(C)=O)[C@]21C (stereo partly drawn)
inactive: outcome [1] inactive [at 17.4 µM] | outcome [2] inactive [at 17.4 µM] | Potency [3] | Potency [4] | outcome [5] | Potency [6] | Potency [7] | Potency [8] | Potency [9]

O=C(C[C@@H]1C(C(=O)O)=CO[C@@H](O[C@@H]2O[C@H](CO)[C@@H](O)[C@H](O)[C@H]2O)/C1=C\CO)OCCc1ccc(O)c(O)c1
inactive: outcome [1] inactive [at 17.4 µM] | outcome [2] inactive [at 17.4 µM] | Potency [3] | Potency [4] | outcome [5] | Potency [6] | Potency [7] | Potency [8] | Potency [9]

COC(=O)C1=CO[C@@H](O[C@@H]2O[C@H](CO)[C@@H](O)[C@H](O)[C@H]2O)[C@@H]2[C@@H](C)[C@@H](O)C(O)[C@H]12 (stereo partly drawn)
inactive: outcome [1] inactive [at 17.4 µM] | outcome [2] inactive [at 17.4 µM] | Potency [3] | Potency [4] | outcome [5] | Potency [6] | Potency [7] | Potency [8] | Potency [9]

C=CC(C)(O)CC/C=C(\C)C1CC=C(C)C(=O)O1 (stereo not drawn)
inactive: outcome [1] | outcome [2] | Potency [3] | Potency [4] | outcome [5] | Potency [6] | Potency [7] | Potency [8] | Potency [9]

CC(C)=CCC[C@@](C)(O)[C@H]1CC[C@]2(C)[C@@H]1[C@H](O)CC1[C@@]3(C)CC[C@H](O[C@@H]4O[C@H](CO)[C@@H](O)[C@H](O)[C@H]4O[C@@H]4O[C@H](CO)[C@@H](O)[C@H](O)[C@H]4O)C(C)(C)[C@@H]3CC[C@]12C (stereo partly drawn)
inactive: outcome [1] inactive [at 17.4 µM] | outcome [2] inactive [at 17.4 µM] | Potency [3] | Potency [4] | outcome [5] | Potency [6] | Potency [7] | Potency [8] | Potency [9]

CN1CCN(C(=O)c2cc3cc(Cl)ccc3[nH]2)CC1
inactive: outcome [1] | outcome [2] | Potency [3] | Potency [4] | outcome [5] | Potency [6] | Potency [7] | Potency [8] | Potency [9]
